Experimental data as given in ChEMBL document CHEMBL5724796, “Tm Shift (DSF) assay results for EUbOPEN Chemogenomics Library” (2024).

Key:
Conditions in all cases: Compound concentration 20.0 uM
[1] = molecular target: Tyrosine-protein kinase ABL1 (Homo sapiens) (UniProt P00519)
[2] = molecular target: Bromodomain-containing protein 4 (Homo sapiens) (UniProt O60885)
[3] = molecular target: Cyclin-dependent kinase 2 (Homo sapiens) (UniProt P24941)
[4] = molecular target: Casein kinase I isoform delta (Homo sapiens) (UniProt P48730)
[5] = molecular target: Glycogen synthase kinase-3 beta (Homo sapiens) (UniProt P49841)
[6] = molecular target: Mitogen-activated protein kinase 1 (Homo sapiens) (UniProt P28482)
[7] = molecular target: T1, Aurora kinase A (Homo sapiens) (UniProt O14965)
T1 sequence (whole entry): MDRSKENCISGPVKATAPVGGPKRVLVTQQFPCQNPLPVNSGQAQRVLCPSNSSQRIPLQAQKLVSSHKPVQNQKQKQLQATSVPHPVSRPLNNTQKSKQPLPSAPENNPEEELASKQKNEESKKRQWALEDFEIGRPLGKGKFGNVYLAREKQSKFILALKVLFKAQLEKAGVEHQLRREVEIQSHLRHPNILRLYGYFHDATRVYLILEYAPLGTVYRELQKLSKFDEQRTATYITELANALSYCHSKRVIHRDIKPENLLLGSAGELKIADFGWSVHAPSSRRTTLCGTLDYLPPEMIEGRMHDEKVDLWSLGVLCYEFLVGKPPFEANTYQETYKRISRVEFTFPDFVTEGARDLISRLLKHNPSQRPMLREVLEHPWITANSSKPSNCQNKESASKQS

[8] = molecular target: T2, Transcription intermediary factor 1-alpha (Homo sapiens) (UniProt O15164)
T2 sequence (whole entry): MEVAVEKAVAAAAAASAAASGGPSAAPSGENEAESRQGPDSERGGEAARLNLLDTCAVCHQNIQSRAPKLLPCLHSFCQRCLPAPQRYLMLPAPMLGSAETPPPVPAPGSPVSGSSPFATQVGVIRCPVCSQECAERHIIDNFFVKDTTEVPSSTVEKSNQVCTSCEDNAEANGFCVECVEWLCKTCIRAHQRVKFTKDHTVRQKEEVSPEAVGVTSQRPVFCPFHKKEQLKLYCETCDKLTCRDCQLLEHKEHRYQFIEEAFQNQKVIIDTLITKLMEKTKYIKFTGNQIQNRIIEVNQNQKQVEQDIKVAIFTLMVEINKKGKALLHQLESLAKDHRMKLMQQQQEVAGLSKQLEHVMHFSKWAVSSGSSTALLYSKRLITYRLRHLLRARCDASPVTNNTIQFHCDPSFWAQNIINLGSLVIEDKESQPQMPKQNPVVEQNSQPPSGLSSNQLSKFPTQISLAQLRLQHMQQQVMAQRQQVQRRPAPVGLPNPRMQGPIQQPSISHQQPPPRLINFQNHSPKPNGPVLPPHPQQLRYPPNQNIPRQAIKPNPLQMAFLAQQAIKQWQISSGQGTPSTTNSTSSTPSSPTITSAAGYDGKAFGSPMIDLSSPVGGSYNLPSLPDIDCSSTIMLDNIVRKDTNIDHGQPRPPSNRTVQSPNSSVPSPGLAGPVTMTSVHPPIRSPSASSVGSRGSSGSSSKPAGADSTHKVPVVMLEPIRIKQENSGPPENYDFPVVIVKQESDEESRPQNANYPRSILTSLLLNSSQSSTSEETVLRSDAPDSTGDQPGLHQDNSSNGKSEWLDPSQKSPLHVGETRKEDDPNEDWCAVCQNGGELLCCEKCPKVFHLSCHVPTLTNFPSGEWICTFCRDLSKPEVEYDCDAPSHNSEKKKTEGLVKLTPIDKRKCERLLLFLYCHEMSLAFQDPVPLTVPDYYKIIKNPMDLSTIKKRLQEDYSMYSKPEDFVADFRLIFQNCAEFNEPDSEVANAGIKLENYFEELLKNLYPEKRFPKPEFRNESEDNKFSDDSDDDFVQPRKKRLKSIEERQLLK

Chain of Casein kinase I isoform delta (Homo sapiens) (P48730 whole entry, looked up, canonical isoform): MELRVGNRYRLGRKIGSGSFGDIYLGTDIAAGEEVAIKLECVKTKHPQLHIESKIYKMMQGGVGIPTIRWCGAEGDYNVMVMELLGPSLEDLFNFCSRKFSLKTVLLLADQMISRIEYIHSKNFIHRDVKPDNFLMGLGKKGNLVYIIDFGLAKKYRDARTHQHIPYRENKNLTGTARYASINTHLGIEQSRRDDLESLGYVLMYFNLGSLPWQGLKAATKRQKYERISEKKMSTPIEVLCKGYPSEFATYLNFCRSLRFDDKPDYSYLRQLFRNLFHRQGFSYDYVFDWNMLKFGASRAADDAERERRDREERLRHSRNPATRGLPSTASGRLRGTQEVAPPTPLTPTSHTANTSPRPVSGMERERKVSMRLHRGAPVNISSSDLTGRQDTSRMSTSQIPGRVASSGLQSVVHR
Chain of Glycogen synthase kinase-3 beta (Homo sapiens) (P49841 whole entry, looked up): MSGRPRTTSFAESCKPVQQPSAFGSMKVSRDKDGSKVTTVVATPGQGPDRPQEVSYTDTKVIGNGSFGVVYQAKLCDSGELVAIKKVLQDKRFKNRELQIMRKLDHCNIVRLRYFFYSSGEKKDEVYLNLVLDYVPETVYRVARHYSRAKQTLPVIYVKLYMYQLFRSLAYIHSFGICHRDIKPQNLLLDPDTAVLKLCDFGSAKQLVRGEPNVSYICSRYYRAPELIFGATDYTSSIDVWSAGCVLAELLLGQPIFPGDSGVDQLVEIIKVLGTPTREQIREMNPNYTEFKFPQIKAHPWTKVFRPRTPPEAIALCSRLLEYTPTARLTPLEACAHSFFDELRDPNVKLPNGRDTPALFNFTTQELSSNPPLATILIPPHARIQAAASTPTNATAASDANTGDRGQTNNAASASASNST
Chain of Mitogen-activated protein kinase 1 (Homo sapiens) (P28482 whole entry): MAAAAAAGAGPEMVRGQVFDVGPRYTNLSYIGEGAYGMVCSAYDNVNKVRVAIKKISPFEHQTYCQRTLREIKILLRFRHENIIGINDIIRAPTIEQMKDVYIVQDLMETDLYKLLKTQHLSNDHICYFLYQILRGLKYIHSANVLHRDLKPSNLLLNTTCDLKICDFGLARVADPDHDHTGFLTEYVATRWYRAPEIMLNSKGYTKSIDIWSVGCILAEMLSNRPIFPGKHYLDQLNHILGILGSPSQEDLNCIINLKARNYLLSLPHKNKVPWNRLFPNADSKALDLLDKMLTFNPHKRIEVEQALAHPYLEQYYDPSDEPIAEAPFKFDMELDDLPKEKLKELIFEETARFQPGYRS
Chain of Tyrosine-protein kinase ABL1 (Homo sapiens) (P00519 whole entry): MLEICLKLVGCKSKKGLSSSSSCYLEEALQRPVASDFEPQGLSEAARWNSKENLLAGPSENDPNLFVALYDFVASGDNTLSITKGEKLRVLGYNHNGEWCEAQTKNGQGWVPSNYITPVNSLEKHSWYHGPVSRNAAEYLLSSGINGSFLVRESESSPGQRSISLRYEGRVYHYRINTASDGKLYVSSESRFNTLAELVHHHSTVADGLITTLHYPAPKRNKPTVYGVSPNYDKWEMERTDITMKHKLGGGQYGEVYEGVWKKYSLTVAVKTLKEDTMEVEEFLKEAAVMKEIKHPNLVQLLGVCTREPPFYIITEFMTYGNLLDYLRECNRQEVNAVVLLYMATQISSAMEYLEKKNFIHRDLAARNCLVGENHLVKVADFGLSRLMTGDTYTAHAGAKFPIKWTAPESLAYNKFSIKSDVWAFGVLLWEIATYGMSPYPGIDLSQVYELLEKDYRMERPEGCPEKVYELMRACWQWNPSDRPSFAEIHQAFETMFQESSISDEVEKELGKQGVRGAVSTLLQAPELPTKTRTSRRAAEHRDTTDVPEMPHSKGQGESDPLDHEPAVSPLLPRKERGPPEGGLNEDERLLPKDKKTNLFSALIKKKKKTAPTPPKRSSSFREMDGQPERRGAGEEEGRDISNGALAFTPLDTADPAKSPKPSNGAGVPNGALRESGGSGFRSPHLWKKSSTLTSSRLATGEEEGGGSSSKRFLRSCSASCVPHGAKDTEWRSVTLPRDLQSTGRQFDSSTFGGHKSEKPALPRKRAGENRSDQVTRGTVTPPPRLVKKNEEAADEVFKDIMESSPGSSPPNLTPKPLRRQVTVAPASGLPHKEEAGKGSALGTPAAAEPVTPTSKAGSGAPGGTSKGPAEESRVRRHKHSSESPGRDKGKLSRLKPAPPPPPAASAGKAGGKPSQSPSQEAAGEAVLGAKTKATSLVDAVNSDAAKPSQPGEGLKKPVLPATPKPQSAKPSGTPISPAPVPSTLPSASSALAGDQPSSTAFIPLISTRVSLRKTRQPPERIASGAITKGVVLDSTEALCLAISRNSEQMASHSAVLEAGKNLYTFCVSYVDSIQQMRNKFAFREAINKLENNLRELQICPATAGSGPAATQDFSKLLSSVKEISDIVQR

Row | Compound | ΔTm [1] [°C] | ΔTm [2] [°C] | ΔTm [3] [°C] | ΔTm [4] [°C] | ΔTm [5] [°C] | ΔTm [6] [°C] | ΔTm [7] [°C] | ΔTm [8] [°C] | ΔTm ([5]; Protein concentration 2.0 uM) [°C]
1 | CC(C)=C[C@H]1C[C@H](C)[C@]2(CC[C@]3(C)C[C@H]4[C@H](C(=O)C[C@@]4(C)O)/C(C=O)=C\C[C@H]32)O1 | -0.34 | -1.06 | -0.29 | -0.36 | -0.53 | -0.16 | -1.12 | -1.12 | –
2 | N#Cc1ccc([C@H]2CCCC[C@H]2O)cc1C(F)(F)F | 0.55 | -1.51 | 0.11 | 0.3 | -0.43 | -0.24 | -1.09 | -1.04 | –
3 | CCOC(=O)c1ccc(-c2ccc(OC(=O)N(C)Cc3cccc(-c4ccncc4)c3)cc2)cc1 | 1.38 | -2.49 | 0.29 | -0.29 | -4.12 | 0.21 | -1.65 | -0.65 | –
4 | CC(=O)Nc1ccc(OC[C@](C)(O)C(=O)Nc2ccc([N+](=O)[O-])c(C(F)(F)F)c2)cc1 | 0.78 | -0.77 | 0.35 | 0.23 | 0.71 | -0.26 | -0.03 | 0.02 | –
5 | C[C@]12O[C@H](C[C@]1(O)CO)n1c3ccccc3c3c4c(c5c6ccccc6n2c5c31)CNC4=O | – | -1.2 | 9.18 | 2.18 | 4.78 | 0.35 | 8.79 | -0.11 | –
6 | O=C(NCCCCc1ccccc1)n1c(=O)oc2cc(-c3ccc(F)cc3)ccc21 | 0.52 | -2.75 | 0.86 | -0.19 | 0.3 | 0.07 | -1.29 | 0.81 | –
7 | O=C(O)C1=CCCN(CCOC(c2ccc(C(F)(F)F)cc2)c2ccc(C(F)(F)F)cc2)C1 | 0.71 | -3.83 | -0.13 | -0.26 | -0.54 | 0.12 | -2.7 | 0.08 | –
8 | COC(=O)C[C@@H]1N=C(c2ccc(Cl)cc2)c2c(sc(C)c2C)-n2c(C)nnc21 | -0.09 | 12.3 | -0.41 | 0.16 | -0.01 | -0.21 | -1.3 | -0.91 | –
9 | Fc1ccc(C(OCCN2CCN(CCCc3ccccc3)CC2)c2ccc(F)cc2)cc1 | 0.53 | -4.03 | -0.37 | -0.45 | -0.66 | 0.05 | -2.65 | -0.53 | –
10 | O=C(N1CCCC[C@H]1Cc1ccccc1)n1cc(-c2ccc(-c3ccccc3)cc2)nn1 | 0.09 | 5.42 | 0.51 | -0.09 | -2.39 | -0.72 | -1.72 | 1.36 | –
11 | Nc1cccc(CNC(=O)c2ccc(Oc3ccc(OCc4cccc(F)c4)cc3)nc2)c1 | 1.07 | -0.91 | 0.38 | -0.56 | 1.13 | -0.86 | -1.57 | 0.24 | –
12 | N#Cc1nc2c(nc1C#N)-c1ccccc1C2=NOCc1ccccc1 | 0.19 | 1.2 | 3.11 | -0.93 | 0.13 | -0.23 | -1.52 | 1.99 | –
13 | Cc1ccc(N2C(=O)/C(=C/C=C/c3ccco3)C(=O)NC2=S)cc1Cl | 0.75 | -2.47 | -0.73 | 0.31 | -1.52 | -1.33 | -0.68 | -2.21 | –
14 | O=C(N1CCCC[C@@H]1Cc1ccccc1)n1cc(-c2ccc(-c3ccccc3)cc2)nn1 | 0.24 | -2.3 | 0.21 | -1.21 | -0.59 | -0.45 | -2.78 | 2.73 | –
15 | O=C1Cc2cc(C(=O)N[C@@H]3C[C@H]4CC[C@@H](C3)N4S(=O)(=O)CC3CCN(CCCC(F)(F)F)CC3)c(Cl)cc2N1 | -0.02 | -1.65 | 0.34 | 0.08 | -1.14 | -0.31 | -0.32 | -1.38 | –
16 | Nc1cc2c3c(c1)C(c1ccccc1)=N[C@@H](NC(=O)c1cccnc1)C(=O)N3CC2 | 0.6 | -0.29 | 0.3 | -0.17 | -0.38 | 0.37 | -2.21 | -0.79 | –
17 | C=Cc1cc(C(=O)Nc2ccc(C(=N)N)cc2)c(-c2ccc(C(=O)NCC3CC3)nc2C(=O)O)cc1OC | 0.26 | -1.29 | 0.57 | 0.02 | -0.41 | 0.21 | -1.17 | 0.42 | –
18 | CCS(=O)(=O)N1CCC([C@@H](C)n2c(C)c(C(=O)NCc3c(OC)cc(C)[nH]c3=O)c3ccccc32)CC1 | 0.06 | -2.35 | 0.2 | 0.01 | -0.39 | -0.34 | -0.26 | -1 | –
19 | Cc1sc2c(c1C)C(c1ccc(Cl)cc1)=N[C@@H](CC(=O)OC(C)(C)C)c1nnc(C)n1-2 | 0.27 | – | 0 | 0.21 | -0.11 | -0.24 | -0.4 | -1.48 | –
20 | CC(C)n1nc(-c2cc3cc(O)ccc3[nH]2)c2c(N)ncnc21 | – | 2.33 | 2.02 | 5.15 | – | 0.14 | 3.86 | -0.37 | 2
21 | N#Cc1ccc(N2N=C3c4ccc(C(=O)O)cc4CC[C@@H]3[C@@H]2C2CCCC2)cc1Cl | -2.47 | 0 | -2.04 | -4.9 | 0 | -9.49 | 0.42 | 1.43 | –
22 | COc1cc(C)[nH]c(=O)c1CNC(=O)c1c(C)n([C@H](C)C2CCOCC2)c2ccccc12 | 0.28 | -1.94 | 0.11 | 0.07 | -0.59 | -0.18 | -0.23 | -0.56 | –
